19 molecules from PubChem BioAssay (EPA / NIEHS) can be followed below.

Read-out in assay [1]: TIMP metallopeptidase inhibitor 1 (TIMP1), TIMP1 (gene 7076)
Description: BSK_hDFCGF_TIMP1: BioMAP Diversity Plus: hDFCGF Assay for TIMP metallopeptidase inhibitor 1 (TIMP1) Biomarker Activity (AID 2283062). Conditions: primary human foreskin fibroblasts; actives raise or lower the signal. In a few lines:
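Human skin fibroblasts (primary), hDFCGF system; compound exposure 24 h; TIMP-1 by ELISA; bidirectional fit vs DMSO negative control; overt cytotoxicity by SRB in parallel wells.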

Read-out in assay [2]: Monokine induced gamma interferon (MIG), CXCL9 (gene 4283)
Description: BSK_hDFCGF_MIG: BioMAP Diversity Plus: hDFCGF Assay for Monokine induced gamma interferon (MIG) Biomarker Activity (AID 2283063). Conditions: primary human foreskin fibroblasts; actives raise or lower the signal. In a few lines:
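Chemicals were added to primary human foreskin fibroblast cultures, which were sampled 24 h later. MIG levels were then quantified by ELISA and responses fitted in both directions relative to DMSO.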

Read-out in assay [3]: Matrix Metallopeptidase 1 (MMP1), MMP1 (gene 4312)
Description: BSK_hDFCGF_MMP1: BioMAP Diversity Plus: hDFCGF Assay for Matrix Metallopeptidase 1 (MMP1) Biomarker Activity (AID 2283064). Conditions: primary human foreskin fibroblasts; actives raise or lower the signal. The essentials: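 Primary human foreskin fibroblasts in the hDFCGF system were dosed with test chemical, and MMP1 was measured by ELISA 24 h later. Values come from bidirectional curve fitting against the DMSO baseline.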

Read-out in assay [4]: Vascular cell adhesion molecule 1 (VCAM1), VCAM1 (gene 7412)
Description: BSK_hDFCGF_VCAM1: BioMAP Diversity Plus: hDFCGF Assay for Vascular cell adhesion molecule 1 (VCAM1) Biomarker Activity (AID 2283065).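 As to AC50: VCAM-1 protein level quantified by ELISA after 24 h chemical exposure.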 The following applies: primary human foreskin fibroblasts; actives raise or lower the signal. In a few lines:
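Human foreskin fibroblast primary cells, chemical exposure 24 h; VCAM-1 by ELISA; bidirectional fit, DMSO = negative control/baseline.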

Read-out in assay [5]: Plasminogen activator inhibitor-1 (PAI1), SERPINE1 (gene 5054)
Description: BSK_hDFCGF_PAI1: BioMAP Diversity Plus: hDFCGF Assay for Plasminogen activator inhibitor-1 (PAI1) Biomarker Activity (AID 2283066). Conditions: primary human foreskin fibroblasts; actives raise or lower the signal. The essentials:
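PAI-1 levels, determined by ELISA, served as the endpoint in human foreskin fibroblast cultures exposed to compound for 24 h, with DMSO as baseline.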

Read-out in assay [6]: Intercellular Adhesion Molecule 1 (ICAM1), ICAM1 (gene 3383)
Description: BSK_KF3CT_ICAM1: BioMAP Diversity Plus: KF3CT Assay for Intercellular Adhesion Molecule 1 (ICAM1) Biomarker Activity (AID 2283067). The following applies: primary human keratinocytes with fibroblasts; actives raise or lower the signal. In a few lines: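 ICAM-1 levels are measured by ELISA 24 h after dosing a primary human co-culture of keratinocytes and foreskin fibroblasts. Activity in either direction is fitted relative to DMSO vehicle.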

Read-out in assay [7]: Interferon-gamma inducible Protein 10 (IP10), CXCL10 (gene 3627)
Description: BSK_KF3CT_IP10: BioMAP Diversity Plus: KF3CT Assay for Interferon-gamma inducible Protein 10 (IP10) Biomarker Activity (AID 2283068). The following applies: primary human keratinocytes with fibroblasts; actives raise or lower the signal. The essentials:
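Human keratinocyte plus foreskin fibroblast primary co-culture exposed to test chemical for 24 h; IP-10 measured by ELISA. Concentration-response fitted bidirectionally against DMSO control as baseline.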

Assay [8] can be described thus: BSK_KF3CT_SRB: Viability Assessment in the BioMAP Diversity Plus: KF3CT Assay (AID 2283069).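 Also: total protein by sulforhodamine B staining as a cytotoxicity measure; read 24 h after compound addition.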 The following applies: primary human keratinocytes with fibroblasts. In a few lines:
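Human primary keratinocyte plus foreskin fibroblast co-culture exposed to chemicals for 24 h. Total protein measured by 0.1% sulforhodamine B staining after 10% TCA fixation, read at 560 nm; bidirectional fitting versus DMSO baseline.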

Read-out in assay [9]: Interleukin-1 alpha (IL1a), IL1A (gene 3552)
Description: BSK_KF3CT_IL1a: BioMAP Diversity Plus: KF3CT Assay for Interleukin-1 alpha (IL1a) Biomarker Activity (AID 2283070). Conditions: primary human keratinocytes with fibroblasts; actives raise or lower the signal. The essentials: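 Human keratinocyte plus foreskin fibroblast primary co-culture, sampled 24 h after chemical dosing. IL-1a measured by ELISA; responses fitted bidirectionally against DMSO baseline (negative control), so gain or loss of signal both count.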

Read-out in assay [10]: TIMP metallopeptidase inhibitor 2 (TIMP2), TIMP2 (gene 7077)
Description: BSK_KF3CT_TIMP2: BioMAP Diversity Plus: KF3CT Assay for TIMP metallopeptidase inhibitor 2 (TIMP2) Biomarker Activity (AID 2283071). Conditions: primary human keratinocytes with fibroblasts; actives raise or lower the signal. The essentials:
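Keratinocyte–fibroblast co-culture, 24 h exposure; TIMP-2 ELISA, DMSO-normalised bidirectional fit. Parallel SRB (0.1%, TCA-fixed, 560 nm) total-protein staining gauges cytotoxicity.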

Several values for one entry are separate records, joined by “and”; a condition that tells them apart may be missing. Equal entries are not always repeated. A structure can be active in one record and inactive in another. Activity calls are given as the source filed them. The calls were made as follows: active = hit-call score of the fitted dose curve at least 0.9, where 1 is the maximum; inactive = score below 0.9.

Consider `O=S1(=O)CCCO1`, for which the result in assay [1], in assay [2], in assay [3], in [4], in assay [5] and in [6] was inactive. Moreover, the outcome in assay [7], in [8], in assay [9] and in assay [10] was inactive.

Consider `OC[C@H]1O[C@@](CO)(O[C@H]2O[C@H](CO)[C@@H](O)[C@H](O)[C@H]2O)[C@@H](O)[C@@H]1O`, for which the result in [1], in assay [2], in assay [3], in assay [4], in assay [5] and in assay [6] was inactive. Further, the result in assay [7], in assay [8], in assay [9] and in assay [10] was inactive.

In the case of `FC(F)(F)COC(OCC(F)(F)F)OCC(F)(F)F`, the result in assay [1], in assay [2], in [3], in assay [4], in [5] and in assay [6] was inactive. Moreover, the outcome in assay [7], in [8], in assay [9] and in assay [10] was inactive.

By AC50 is commonly meant the concentration giving half of the maximal activity seen. As for `FC(F)(F)C(F)(F)C(F)(F)C(F)(F)C(F)(F)C(F)(F)I`, the outcome in [1], in assay [2], in [3], in [4], in assay [5] and in assay [6] was inactive. In addition, the outcome in assay [7], in assay [8], in [9] and in assay [10] was inactive. In addition, the half-maximal activity concentration (AC50) in [4] is 48.3 µM (active).

With `FC(F)C(F)(F)COCC1CO1` (stereo unspecified), the result in [1], in assay [2], in assay [3], in assay [4], in [5] and in assay [6] was inactive. The result in assay [7], in [8], in assay [9] and in [10] was inactive.

Regarding `CCCCCOC(C)=O`, the outcome in [1], in [2], in assay [3], in [4], in [5] and in [6] was inactive. Also, the result in [7], in assay [8], in assay [9] and in [10] was inactive.

For `O=C(O)c1cccc(C[C@@H]2COc3ccc(OCc4nc5cc(F)ccc5s4)cc3[C@@H]2O)c1`, the result in [1], in assay [2], in assay [3], in [4], in [5] and in [6] was inactive. Further, the outcome in assay [7], in [8], in assay [9] and in [10] was inactive.

Consider `CCOC(N)=O`, for which the result in assay [1], in assay [2], in [3], in assay [4], in assay [5] and in [6] was inactive. For the same molecule, the outcome in assay [7], in assay [8], in [9] and in assay [10] was inactive.

Turning to `CCCCCCCC/C=C\CCCCCCCC(=O)OC[C@@H](O)[C@H]1OC[C@H](O)[C@H]1O`, the result in [1], in assay [2], in [3], in [4], in assay [5] and in assay [6] was inactive. The result in assay [7], in [8], in assay [9] and in assay [10] was inactive.

Regarding `CCCCCCCCCC`, the result in [1], in [2], in assay [3], in assay [4], in assay [5] and in assay [6] was inactive. Moreover, the result in assay [7], in [8], in [9] and in assay [10] was inactive.

On to `O=C(O)c1cccc(C(=O)O)c1`, for which the outcome in assay [1], in [2], in [3], in assay [4], in [5] and in [6] was inactive. The result in [7], in assay [8], in assay [9] and in assay [10] was inactive.

`CNC(C)=O`: the result in assay [1], in assay [2], in assay [3], in assay [4], in assay [5] and in assay [6] was inactive. The outcome in assay [7], in [8], in assay [9] and in [10] was inactive.

Regarding `Cc1nc(-c2ccccn2)ncc1C(=O)Nn1cc(C)c2cc(F)ccc21`, the result in assay [1], in assay [2], in assay [3], in assay [4], in [5] and in [6] was inactive. In addition, the outcome in assay [7], in assay [8], in assay [9] and in assay [10] was inactive.

As for `C[Si](C)(C)C(F)(F)C(F)(F)C(F)(F)F`, the outcome in assay [1], in assay [2], in assay [3], in assay [4], in assay [5] and in assay [6] was inactive. Moreover, the outcome in [7], in [8], in [9] and in assay [10] was inactive.

For `C=CN1CCCC1=O`, the outcome in [1], in [2], in assay [3], in [4], in [5] and in [6] was inactive. Also, the outcome in assay [7], in assay [8], in [9] and in [10] was inactive.

As for `OC(CCl)CCl`, the outcome in assay [1], in assay [2], in [3], in [4], in [5] and in assay [6] was inactive. Also, the result in [7], in [8], in assay [9] and in assay [10] was inactive.

As for `Cc1ccc(S(=O)(=O)NC(=O)NN2CCCCCC2)cc1`, the result in assay [1], in assay [2], in [3], in assay [4], in assay [5] and in [6] was inactive. The result in [7], in assay [8], in [9] and in assay [10] was inactive.

Regarding `CCCc1ccccc1`, the result in [1], in assay [2], in assay [3], in assay [4], in assay [5] and in assay [6] was inactive. In addition, the result in assay [7], in [8], in assay [9] and in [10] was inactive.

Consider `OC(O)(C(F)C(O)(O)C(F)(F)F)C(F)(F)F`, for which the result in [1], in assay [3], in assay [5], in assay [6], in assay [7] and in assay [8] was inactive. Moreover, the outcome in [9] and in [10] was inactive. The half-maximal activity concentration (AC50) in assay [2] is 30 µM (active) and 36.3 µM (active); in assay [4], 1.12 µM (active) and 13 µM (active).
